Measurements reported in PubChem BioAssay (Tox21).
Results filed as inconclusive are left out. A call without a number means that no potency is given here. Unmarked numbers belong to inactive results. Active and inactive are the calls of the source. Unless noted, calls follow the shape of the dose curve; as a rule, active = well fitted curve in the direction sought with a large enough effect in the repeat runs; inconclusive = weak or mixed curves; inactive = no such curve, though single readings can be large; an effect the other way counts as inactive or inconclusive.

Experiments:
[1] = qHTS assay to identify small molecule antagonists of the thyroid receptor (TR) signaling pathway - cell viability counter screen (AID 743064); also: nearly all actives have a fitted effect of over 50% in size
Method in brief: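 Compounds were tested on GH3.TRE-Luc cells in the presence of T3 at 1 nM final. Following 23.5 h at 37 °C, cell viability was quantified by CellTiter-Fluor.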

[2] = molecular target: Estrogen receptor (Homo sapiens) (UniProt P03372); assay: qHTS assay to identify small molecule antagonists of the estrogen receptor alpha (ER-alpha) signaling pathway (AID 743069; active = well fitted curve in the direction sought with a large enough effect in the signal ratio in the repeat runs, not every such curve was filed as active; the % refers to the signal ratio)
Method in brief: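 A 17beta-estradiol challenge was applied right after compound transfer to ER-alpha-UAS-bla HEK293 cells previously kept in charcoal-stripped serum. Plates stood 18 hr at 37C and 5% CO2; fluorescence was read following 2 hr FRET substrate loading at room temperature.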

[3] = qHTS assay to identify small molecule antagonists of the estrogen receptor alpha (ER-alpha) signaling pathway - cell viability counter screen (AID 743074; calls by dose curve;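 also: HEK293 cells carrying ER-alpha-UAS-bla reporter stimulated with 17beta-estradiol; nearly all actives have a fitted effect of over 45% in size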)
[4] = molecular target: Estrogen receptor (Homo sapiens) (UniProt P03372); assay: qHTS assay to identify small molecule agonists of the estrogen receptor alpha (ER-alpha) signaling pathway (AID 743075; calls by dose curve;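 also: HEK293 GripTite cells with ER-alpha and UAS-driven beta-lactamase reporter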)
[5] = molecular target: Estrogen receptor (Homo sapiens) (UniProt P03372); assay: qHTS assay to identify small molecule agonists of the estrogen receptor alpha (ER-alpha) signaling pathway using the BG1 cell line (AID 743079); conditions: BG1Luc4E2 cells, ERE-luciferase agonist, 22 h; also: nearly all actives have a fitted effect of over 20% in size
[6] = qHTS assay to identify small molecule antagonists of the estrogen receptor alpha (ER-alpha) signaling pathway using the BG1 cell line (AID 743080; calls by dose curve;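 also: BG1 cells stimulated with 17beta-estradiol alongside compound; nearly all actives have a fitted effect of over 25% in size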; also: potency is read from the fitted curve at half-maximal effect)
Method in brief: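 Endogenous full-length ER-alpha in BG1-Luc-4E2 cells drives a stably integrated 4×ERE luciferase gene; compounds were tested against 17beta-estradiol over 21.5 h, with luminescence and multiplexed viability fluorescence recorded.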

[7] = qHTS assay to identify small molecule antagonists of the estrogen receptor alpha (ER-alpha) signaling pathway using the BG1 cell line - cell viability counter screen (AID 743081);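 also: compound given together with 17beta-estradiol as the ER stimulus; nearly all actives have a fitted effect of over 45% in size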
Aromatase (Homo sapiens) = Aromatase (Homo sapiens) (UniProt P11511); assay: qHTS assay to identify aromatase inhibitors (AID 743083); also: nearly all actives have a fitted effect of over 55% in size
[8] = qHTS assay to identify aromatase inhibitors - cell viability counter screen (AID 743084);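 also: cells stimulated with testosterone during compound exposure; nearly all actives have a fitted effect of over 55% in size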
[9] = molecular target: Aryl hydrocarbon receptor (Homo sapiens) (UniProt P35869); assay: qHTS assay to identify small molecule that activate the aryl hydrocarbon receptor (AhR) signaling pathway (AID 743085);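 also: HG2L7.5c1 human HepG2 liver cells with stably integrated DRE-driven firefly reporter; nearly all actives have a fitted effect of over 15% in size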
Method in brief: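 24 h compound exposure, 37C, HepG2-derived HG2L7.5c1 cells with DRE-responsive luciferase. Readouts: fluorescence viability, then luminescence at room temperature after 30 min.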

[10] = qHTS assay to identify small molecule that activate the aryl hydrocarbon receptor (AhR) signaling pathway - cell viability counter screen (AID 743086);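 also: HepG2 liver cells carrying the AhR DRE luciferase reporter; nearly all actives have a fitted effect of over 45% in size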
Method in brief: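 HepG2-AhR-luc (HG2L7.5c1) cells, 4000/well, were preincubated 5 h at 37C, exposed to compound in qHTS format for 24 hr at 37C, then given CellTiter-Fluor for 30 min; viability was read as fluorescence in the reporter wells.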

[11] = molecular target: Peroxisome proliferator-activated receptor gamma (Homo sapiens) (UniProt P37231); assay: qHTS assay to identify small molecule agonists of the peroxisome proliferator-activated receptor gamma (PPARg) signaling pathway (AID 743094; active = well fitted activation curve with a large enough effect in the signal ratio in the repeat runs, not every such curve was filed as active; the % refers to the signal ratio)
Method in brief: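 Agonist activity was taken from a beta-lactamase reporter (FRET substrate, 1 h at room temperature) in HEK293H cells carrying a PPARg UAS-bla construct. Compounds in DMSO were incubated 17 h at 37C after a 5 h cell pre-incubation.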

[12] = qHTS assay to identify small molecule antagonists of the peroxisome proliferator-activated receptor gamma (PPARg) signaling pathway - cell viability counter screen (AID 743194); conditions: Potency: co-treated with 50 nM rosiglitazone; also: nearly all actives have a fitted effect of over 55% in size
Method in brief: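 PPARg-UAS-bla HEK293H cells were plated, rested 5 h at 37 C, then treated with compounds plus rosiglitazone (50 nM final) for 17 h at 37 C; viability was then read by CellTiter-Glo luminescence after 30 min at room temperature.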

[13] = qHTS assay for small molecule agonists of the antioxidant response element (ARE) signaling pathway (AID 743202; active = well fitted activation curve with a large enough effect in the signal ratio in the repeat runs, not every such curve was filed as active; the % refers to the signal ratio)
Method in brief: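 Following a 16 h, 37 C exposure of reporter HepG2 cells (ARE-driven beta-lactamase, 2,000 cells/well) to compounds, FRET substrate was applied for 2 h at room temperature and fluorescence intensity recorded.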

[14] = qHTS assay for small molecule agonists of the antioxidant response element (ARE) signaling pathway - cell viability counter screen (AID 743203; calls by dose curve; also: nearly all actives have a fitted effect of over 55% in size)
Method in brief: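 Viability counter screen: CellTiter-Glo luminescence, read after 30 min at room temperature, in ARE-bla HepG2 wells. Compound exposure lasted 16 h at 37C/5% CO2, following a 5 h pre-incubation of the cells after plating.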

[15] = qHTS assay for small molecule activators of the heat shock response signaling pathway - cell viability counter screen (AID 743209); also: nearly all actives have a fitted effect of over 50% in size
Method in brief: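 Cytotoxicity counter screen run in the same wells as the heat-shock bla reporter assay: HeLa HSE-bla cells, 5 h compound exposure at 37 C, viability read by CellTiter-Glo luminescence.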

[16] = qHTS assay for small molecule activators of the heat shock response signaling pathway (AID 743210; active = well fitted activation curve with a large enough effect in the signal ratio in the repeat runs, with a control signal flat, not every such curve was filed as active; the % refers to the signal ratio)
Method in brief: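 Heat shock element–beta-lactamase HeLa reporter cells; qHTS with compounds for 5 h at 37 C; detection by FRET substrate fluorescence after 2.5 h at RT.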

[17] = test system: thyroid hormone receptor (rat, GH3 cells); assay: qHTS assay to identify small molecule agonists of the thyroid receptor (TR) signaling pathway (AID 743066; calls by dose curve)
[18] = molecular target: Peroxisome proliferator-activated receptor gamma (Homo sapiens) (UniProt P37231); assay: qHTS assay to identify small molecule antagonists of the peroxisome proliferator-activated receptor gamma (PPARg) signaling pathway (AID 743191; calls by dose curve; also: nearly all actives have a fitted effect of over 30% in size)
Method in brief: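 GeneBLAzer PPARg UAS-bla HEK293H cells carrying a UAS-driven beta-lactamase reporter were plated at 3000 cells/well, preincubated 5 h at 37C, then given compound for 17 h at 37C; LiveBLAzer B/G FRET substrate was read after 1 h at room temperature.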

[19] = qHTS assay to identify small molecule antagonists of the thyroid receptor (TR) signaling pathway (AID 743065); also: nearly all actives have a fitted effect of over 55% in size
Method in brief: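 GH3.TRE-Luc rat pituitary cells carrying two TR response elements driving luciferase were plated for 4 h, given compound plus 1 nM T3 (final), and incubated 23.5 h at 37 C. ONE-Glo luminescence measured reporter inhibition; CellTiter-Fluor fluorescence tracked cytotoxicity.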

Aromatase (Homo sapiens), sequence (P11511 whole entry, looked up): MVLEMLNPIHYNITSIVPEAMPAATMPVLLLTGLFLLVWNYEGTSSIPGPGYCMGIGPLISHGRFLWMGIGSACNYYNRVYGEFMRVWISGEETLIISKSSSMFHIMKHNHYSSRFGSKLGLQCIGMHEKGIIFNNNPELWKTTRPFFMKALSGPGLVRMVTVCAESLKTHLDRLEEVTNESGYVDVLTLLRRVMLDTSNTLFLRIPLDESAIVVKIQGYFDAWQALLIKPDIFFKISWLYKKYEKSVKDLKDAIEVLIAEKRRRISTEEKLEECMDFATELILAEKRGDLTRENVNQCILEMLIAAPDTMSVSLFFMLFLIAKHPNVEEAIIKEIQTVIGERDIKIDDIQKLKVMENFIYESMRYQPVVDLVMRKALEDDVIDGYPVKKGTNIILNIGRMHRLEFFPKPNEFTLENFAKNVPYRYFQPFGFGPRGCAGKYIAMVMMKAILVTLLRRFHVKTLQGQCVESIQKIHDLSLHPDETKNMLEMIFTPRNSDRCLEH
Peroxisome proliferator-activated receptor gamma (Homo sapiens), sequence (P37231 whole entry, looked up): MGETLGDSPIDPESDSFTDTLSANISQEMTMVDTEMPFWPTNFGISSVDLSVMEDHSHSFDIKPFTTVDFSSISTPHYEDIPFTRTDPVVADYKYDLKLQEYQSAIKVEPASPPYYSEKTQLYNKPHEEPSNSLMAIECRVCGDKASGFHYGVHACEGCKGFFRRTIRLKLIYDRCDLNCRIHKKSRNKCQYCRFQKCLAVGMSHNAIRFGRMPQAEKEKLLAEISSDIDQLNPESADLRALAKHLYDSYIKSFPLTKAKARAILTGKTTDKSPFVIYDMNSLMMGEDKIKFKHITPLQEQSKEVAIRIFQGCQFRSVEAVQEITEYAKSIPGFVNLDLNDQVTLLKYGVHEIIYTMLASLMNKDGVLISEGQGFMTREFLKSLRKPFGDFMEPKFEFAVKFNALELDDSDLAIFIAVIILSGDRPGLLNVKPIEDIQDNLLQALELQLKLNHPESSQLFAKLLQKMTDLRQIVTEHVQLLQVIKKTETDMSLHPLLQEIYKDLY
Estrogen receptor (Homo sapiens), sequence (P03372 whole entry, looked up): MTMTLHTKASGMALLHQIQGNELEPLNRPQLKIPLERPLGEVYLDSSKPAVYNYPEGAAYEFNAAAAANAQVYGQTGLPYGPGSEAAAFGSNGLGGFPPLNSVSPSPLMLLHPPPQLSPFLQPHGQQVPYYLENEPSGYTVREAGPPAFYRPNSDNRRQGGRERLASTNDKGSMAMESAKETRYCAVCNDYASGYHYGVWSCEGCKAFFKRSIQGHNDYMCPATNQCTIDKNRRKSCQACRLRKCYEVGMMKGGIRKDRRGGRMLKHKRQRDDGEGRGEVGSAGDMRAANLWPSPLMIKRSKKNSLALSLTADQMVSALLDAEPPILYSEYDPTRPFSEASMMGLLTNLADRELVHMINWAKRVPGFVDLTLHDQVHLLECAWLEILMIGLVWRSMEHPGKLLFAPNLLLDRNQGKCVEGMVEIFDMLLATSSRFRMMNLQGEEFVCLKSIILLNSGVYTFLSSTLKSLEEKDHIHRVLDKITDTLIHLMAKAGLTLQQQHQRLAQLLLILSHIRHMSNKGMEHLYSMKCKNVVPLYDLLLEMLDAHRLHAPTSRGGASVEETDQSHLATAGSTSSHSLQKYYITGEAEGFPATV
Aryl hydrocarbon receptor (Homo sapiens), sequence (P35869 whole entry, looked up): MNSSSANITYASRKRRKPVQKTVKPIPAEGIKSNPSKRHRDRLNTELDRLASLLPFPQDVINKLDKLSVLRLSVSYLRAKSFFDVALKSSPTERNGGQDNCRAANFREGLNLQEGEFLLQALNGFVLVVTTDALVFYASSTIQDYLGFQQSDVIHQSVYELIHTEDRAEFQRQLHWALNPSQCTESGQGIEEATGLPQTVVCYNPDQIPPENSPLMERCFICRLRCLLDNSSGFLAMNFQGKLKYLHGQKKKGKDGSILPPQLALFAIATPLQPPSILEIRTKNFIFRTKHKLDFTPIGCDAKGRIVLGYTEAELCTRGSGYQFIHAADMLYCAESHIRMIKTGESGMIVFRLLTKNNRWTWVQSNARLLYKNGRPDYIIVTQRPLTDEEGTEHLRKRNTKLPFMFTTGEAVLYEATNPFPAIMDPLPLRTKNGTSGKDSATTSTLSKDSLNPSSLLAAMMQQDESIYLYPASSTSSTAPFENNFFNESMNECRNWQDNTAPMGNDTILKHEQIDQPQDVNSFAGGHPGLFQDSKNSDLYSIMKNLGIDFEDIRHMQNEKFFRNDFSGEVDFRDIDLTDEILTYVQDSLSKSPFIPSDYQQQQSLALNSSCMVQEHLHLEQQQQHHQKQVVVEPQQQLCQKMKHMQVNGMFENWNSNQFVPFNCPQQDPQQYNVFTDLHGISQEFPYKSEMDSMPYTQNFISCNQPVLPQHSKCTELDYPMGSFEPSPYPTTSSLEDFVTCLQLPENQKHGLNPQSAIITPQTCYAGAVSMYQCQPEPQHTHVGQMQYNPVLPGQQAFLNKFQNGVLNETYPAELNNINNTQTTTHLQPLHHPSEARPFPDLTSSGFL

Q: With `CC(=O)CCc1ccc2c(c1)OCO2` as the compound, how does the Potency [1] read?
A: inactive

Q: What about the Potency [2] of the same compound?
A: inactive

Q: And the outcome [3]?
A: inactive

Q: What about the Potency [4] of the same compound?
A: inactive

Q: And the activation ([5]; at 70.3 µM (top of the series))?
A: 24.9%

Q: And the Potency [6]?
A: inactive

Q: What about the Potency [7] of the same compound?
A: inactive

Q: What about the Potency (Aromatase (Homo sapiens)) of the same compound?
A: inactive

Q: What about the Potency [8] of the same compound?
A: inactive

Q: What about the Potency [9] of the same compound?
A: inactive

Q: And the outcome [10]?
A: inactive

Q: And the outcome [11]?
A: inactive

Q: And the Potency [12]?
A: inactive

Q: What about the Potency [13] of the same compound?
A: inactive

Q: What about the Potency [14] of the same compound?
A: inactive

Q: What about the Potency [15] of the same compound?
A: inactive

Q: And the outcome [16]?
A: inactive

Q: With `COc1ccc2c(c1OC)CN1CCc3cc4c(cc3C1C2)OCO4` (stereo not drawn) as the compound, how does the Potency [1] read?
A: inactive

Q: What about the Potency [17] of the same compound?
A: inactive

Q: And the outcome [3]?
A: inactive

Q: What about the Potency [4] of the same compound?
A: inactive

Q: What about the activation ([5]; at 32.5 µM (top of the series)) of the same compound?
A: -4.85%

Q: And the Potency [6]?
A: inactive

Q: And the Potency [7]?
A: inactive

Q: And the Potency (Aromatase (Homo sapiens))?
A: inactive

Q: What about the Potency [8] of the same compound?
A: inactive

Q: And the outcome [10]?
A: inactive

Q: And the outcome [11]?
A: inactive

Q: What about the Potency [18] of the same compound?
A: inactive

Q: And the Potency [12]?
A: inactive

Q: What about the Potency [14] of the same compound?
A: inactive

Q: What about the Potency [15] of the same compound?
A: inactive

Q: And the outcome [16]?
A: inactive

Q: Which results are given for `CN/C(=N\[N+](=O)[O-])NCC1CCOC1` (stereo not drawn)?
A: Potency [1]: inactive; Potency [17]: inactive; outcome [3]: inactive; Potency [7]: inactive; Potency (Aromatase (Homo sapiens)): inactive; Potency [8]: inactive; Potency [9]: inactive; outcome [10]: inactive; Potency [12]: inactive; Potency [13]: inactive; Potency [14]: inactive; outcome [16]: inactive

Q: With `CCCSP(=O)(OCC)Oc1ccc(Br)cc1Cl` (stereo not drawn) as the compound, how does the Potency [1] read?
A: inactive

Q: And the Potency [17]?
A: inactive

Q: And the outcome [3]?
A: inactive

Q: What about the Potency [7] of the same compound?
A: inactive

Q: And the Potency [8]?
A: inactive

Q: And the outcome [10]?
A: inactive

Q: What about the Potency [14] of the same compound?
A: inactive

Q: And the Potency [15]?
A: inactive

Q: What about the outcome [16] of the same compound?
A: inactive

Q: With `CN1C(=S)CN=C(c2ccccc2)c2cc(Cl)ccc21` as the compound, how does the Potency [1] read?
A: inactive

Q: And the Potency [17]?
A: inactive

Q: What about the outcome [3] of the same compound?
A: inactive

Q: And the Potency [4]?
A: inactive

Q: What about the Potency [6] of the same compound?
A: 13.3 µM (active)

Q: What about the Potency [7] of the same compound?
A: inactive

Q: What about the Potency (Aromatase (Homo sapiens)) of the same compound?
A: inactive

Q: What about the Potency [8] of the same compound?
A: inactive

Q: And the outcome [10]?
A: inactive

Q: What about the Potency [18] of the same compound?
A: inactive

Q: And the Potency [12]?
A: inactive

Q: What about the Potency [13] of the same compound?
A: inactive

Q: What about the Potency [15] of the same compound?
A: inactive

Q: And the outcome [16]?
A: inactive

Q: For `C(CCOCC1CO1)COCC1CO1` (stereo not drawn), which Potency [1] is on record?
A: inactive

Q: And the Potency [17]?
A: inactive

Q: What about the Potency [4] of the same compound?
A: inactive

Q: And the activation ([5]; at 70.3 µM (top of the series))?
A: 0.112%

Q: What about the Potency [6] of the same compound?
A: inactive

Q: What about the Potency [7] of the same compound?
A: inactive

Q: What about the Potency (Aromatase (Homo sapiens)) of the same compound?
A: inactive

Q: And the Potency [8]?
A: inactive

Q: And the Potency [9]?
A: inactive

Q: And the outcome [10]?
A: inactive

Q: And the Potency [15]?
A: inactive

Q: What about the outcome [16] of the same compound?
A: inactive

Q: Which Potency [19] does the source give for `N#CC(Cl)(Cl)Cl` here?
A: inactive

Q: And the Potency [17]?
A: inactive

Q: What about the Potency [2] of the same compound?
A: inactive

Q: And the outcome [3]?
A: inactive

Q: And the Potency [4]?
A: inactive

Q: And the activation ([5]; at 70.3 µM (top of the series))?
A: -6.23%

Q: What about the Potency [6] of the same compound?
A: inactive

Q: And the Potency [7]?
A: inactive

Q: What about the Potency (Aromatase (Homo sapiens)) of the same compound?
A: inactive

Q: And the Potency [8]?
A: inactive

Q: And the Potency [9]?
A: inactive

Q: What about the outcome [10] of the same compound?
A: inactive

Q: And the outcome [11]?
A: inactive

Q: And the Potency [18]?
A: inactive

Q: And the Potency [13]?
A: inactive

Q: And the Potency [14]?
A: inactive

Q: What about the outcome [16] of the same compound?
A: inactive

Q: Which Potency [19] does the source give for `COP(N)(=S)Oc1ccccc1C(=O)OC(C)C` (stereo not drawn) here?
A: inactive

Q: What about the Potency [17] of the same compound?
A: inactive

Q: What about the Potency [2] of the same compound?
A: inactive

Q: And the outcome [3]?
A: inactive

Q: What about the Potency [4] of the same compound?
A: inactive

Q: And the Potency [6]?
A: inactive

Q: What about the Potency [7] of the same compound?
A: inactive

Q: What about the Potency (Aromatase (Homo sapiens)) of the same compound?
A: inactive

Q: What about the Potency [8] of the same compound?
A: inactive

Q: And the outcome [10]?
A: inactive

Q: And the outcome [11]?
A: inactive

Q: And the Potency [18]?
A: inactive

Q: And the Potency [12]?
A: inactive

Q: And the Potency [13]?
A: inactive

Q: What about the Potency [14] of the same compound?
A: inactive

Q: What about the outcome [16] of the same compound?
A: inactive

Q: With `NC(=S)C(N)=S` as the compound, how does the Potency [19] read?
A: inactive

Q: And the Potency [17]?
A: inactive

Q: And the outcome [3]?
A: inactive

Q: What about the Potency [4] of the same compound?
A: inactive

Q: And the activation ([5]; at 70.3 µM (top of the series))?
A: -1.3%

Q: And the Potency [6]?
A: inactive

Q: And the Potency [7]?
A: inactive

Q: And the Potency (Aromatase (Homo sapiens))?
A: inactive

Q: What about the Potency [8] of the same compound?
A: inactive

Q: What about the Potency [9] of the same compound?
A: inactive

Q: And the outcome [10]?
A: inactive

Q: And the outcome [11]?
A: inactive

Q: And the Potency [18]?
A: inactive

Q: What about the Potency [14] of the same compound?
A: inactive

Q: What about the outcome [16] of the same compound?
A: inactive
